The list is not random: actives were taken first. Their share in the collection is about 32%.
CYP2C19 activ – cytochrome P450 2C19 (human) activation. P33261. recombinant CYP2C19, luciferin-H EGE luminescence; active compounds read high; 0 = fully inhibited enzyme, 1 = untreated enzyme. activation factor at 5 µM. 96,000 tested, under 10 active. AID 1025;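 active means activation factor of at least 2 at 5 µM in the primary screen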;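 further: 0 = wells with 2.5 mM tranylcypromine and 1 = vehicle-only wells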
Target sequence (P33261 whole entry, looked up): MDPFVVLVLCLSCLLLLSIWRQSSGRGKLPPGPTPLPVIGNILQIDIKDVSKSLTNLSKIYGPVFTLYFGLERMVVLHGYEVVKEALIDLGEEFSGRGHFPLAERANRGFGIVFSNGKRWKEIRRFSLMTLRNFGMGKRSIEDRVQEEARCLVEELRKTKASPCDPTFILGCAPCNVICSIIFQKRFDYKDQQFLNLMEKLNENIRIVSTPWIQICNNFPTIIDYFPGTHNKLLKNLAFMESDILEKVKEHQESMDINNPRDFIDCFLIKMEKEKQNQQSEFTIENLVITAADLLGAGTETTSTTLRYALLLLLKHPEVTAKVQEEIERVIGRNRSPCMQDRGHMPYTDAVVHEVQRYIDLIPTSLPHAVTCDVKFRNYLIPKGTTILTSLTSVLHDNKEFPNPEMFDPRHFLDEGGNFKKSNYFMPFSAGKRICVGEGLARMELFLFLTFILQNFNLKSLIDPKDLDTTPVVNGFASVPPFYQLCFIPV
CYP2C19 inhib – human CYP2C19 inhibition; P33261; CYP2C19 Supersomes, luciferin-H EGE luminescence, 30 min; inhibition, % at 5 µM; 96,000 compounds, 21% hits;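 active means CYP2C19 inhibition above a set limit at 5 µM in the primary screen, cut at about 50% in these data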;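 further: plate controls were negative control wells for no effect and 2.5 mM tranylcypromine positive control for full effect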
CYP2C9 act – activators of human CYP2C9 | P11712 | recombinant CYP2C9, luciferin-H conversion, luminescence; active compounds read high; factor 1 = untreated enzyme, 0 = blocked | activation factor at 5 µM | 96,000 compounds, 1.4% hits | AID 1024;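 active means activation factor of 2 or more for CYP2C9 at a 5 µM dose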;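 further: 0 = sulfaphenazole-blocked wells and 1 = vehicle-only wells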
PostGolgi yeast – growth inhibition of a yeast mutant, post-Golgi transport screen; inhibition, % at 10 µM; AID 739; 98,000 compounds, 0.9% hits; post-Golgi transport phenotypic cell assay;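 further: yeast cells grown in 1536-well plates; yeast grown about 18 h at 30C before absorbance read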
PostGolgi ctrl – inhibits growth of the yeast control strain; efflux-deficient yeast background strain, growth absorbance A615, 16 h; 98,000 compounds, 5% hits; inhibition, % at 10 µM
CYP2C9 inhib – blocks human cytochrome P450 2C9. P11712. inhibition, % at 5 µM. 96,000 compounds, 20% hits. CYP2C9 Supersomes, luciferin-H conversion, luminescence;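 active means blocking of liver enzyme CYP2C9 beyond about 50% at 5 µM, limit read from the data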
An asterisk follows results filed as active. Unless noted, no stated cut-off is given here; in the data, active means inhibition above about 30%; inactive means the rest.

`CCCC1(C(=O)O)NC(c2cccc(OC)c2O)C2C(=O)N(c3ccccc3)C(=O)C21` (stereo not drawn) gave CYP2C19 activ 1, CYP2C19 inhib -4, CYP2C9 act 1.1, PostGolgi yeast 1, PostGolgi ctrl 6 and CYP2C9 inhib -10.
For CCCCCCNC(=O)Cc1c(O)c2ccccc2[nH]c1=O the results were CYP2C19 activ 1.1, CYP2C19 inhib -11, CYP2C9 act 1.1, PostGolgi yeast -2, PostGolgi ctrl 9 and CYP2C9 inhib -10.
`O=C(CCN1CCc2ccccc2C(c2ccccc2)C1)c1ccc2c(c1)OCCO2` (stereo not drawn) gave CYP2C19 activ 0.7, CYP2C19 inhib 29, CYP2C9 act 0.5, PostGolgi yeast -11, PostGolgi ctrl -1 and CYP2C9 inhib 55*.
Screening COc1ccccc1NCC(O)Cn1c2ccccc2c2ccccc21 (stereo not drawn) returned CYP2C19 activ 0.3, CYP2C19 inhib 69*, CYP2C9 act 0.2, PostGolgi yeast 13, PostGolgi ctrl 57* and CYP2C9 inhib 77*.
CC1Cc2ccccc2N1C(=O)CSc1ncccc1C(=O)O (stereo not drawn) was read as CYP2C19 activ 1.1, CYP2C19 inhib -10, CYP2C9 act 1.1 and CYP2C9 inhib -12.
For CC1=C(C(=O)Nc2ccccc2)C(c2ccncc2)C(C#N)=C(SCC(=O)NC2CC2)N1 (stereo not drawn) the results were CYP2C19 activ 0.1, CYP2C19 inhib 85*, CYP2C9 act 0.2, PostGolgi yeast -3, PostGolgi ctrl 8 and CYP2C9 inhib 77*.
For Cc1ccccc1Cn1c(=N)n(CC(=O)c2ccco2)c2ccccc21 the results were CYP2C19 activ 1, CYP2C19 inhib 3, CYP2C9 act 1, PostGolgi yeast -1, PostGolgi ctrl 7 and CYP2C9 inhib 0.
Screening CCCCc1nc(NCCN2CCOCC2)c(C#N)c2c1COC(C)(C)C2 returned CYP2C19 activ 0.7, CYP2C19 inhib 28, CYP2C9 act 0.3, PostGolgi yeast 15, PostGolgi ctrl 102* and CYP2C9 inhib 69*.
COc1ccc(C(C(=O)NC2CCCCC2)N(C(=O)Cc2c[nH]c3ccccc23)c2ccc(NC(C)=O)cc2)cc1OC (stereo not drawn) was read as CYP2C19 activ 0.7, CYP2C19 inhib 28, CYP2C9 act 0.6, PostGolgi yeast -2, PostGolgi ctrl 2 and CYP2C9 inhib 36.
For COc1ccc(/C=N/n2cnnc2)cc1COc1ccccn1 the results were CYP2C19 activ 1, CYP2C19 inhib 3, CYP2C9 act 1, PostGolgi yeast 6, PostGolgi ctrl -2 and CYP2C9 inhib 1.
Cc1oc(-c2ccccc2F)nc1CS(=O)(=O)CC(=O)NC1CCCC1 was read as CYP2C19 activ 0.9, CYP2C19 inhib 14, CYP2C9 act 0.5, PostGolgi yeast 0, PostGolgi ctrl 12 and CYP2C9 inhib 52*.
For O=C(Cc1ccccc1)N/N=C/c1cccs1 the results were CYP2C19 activ 0.7, CYP2C19 inhib 26, CYP2C9 act 1, PostGolgi yeast 14, PostGolgi ctrl 9 and CYP2C9 inhib -3.
CCOC(=O)/C=C(\C)Sc1cc(=O)oc2ccccc12 was read as PostGolgi yeast 8 and PostGolgi ctrl 33*.
Screening C=CCNS(=O)(=O)c1ccc(OC)c(C)c1 returned CYP2C19 activ 0.7, CYP2C19 inhib 30, CYP2C9 act 2.7*, PostGolgi yeast 8, PostGolgi ctrl 0 and CYP2C9 inhib -171.
For CCc1nn(-c2cc(Cl)ccc2OC)c2c1C(=O)CCC2 the results were CYP2C19 activ 0.7, CYP2C19 inhib 34, CYP2C9 act 0.8, PostGolgi yeast -3, PostGolgi ctrl -8 and CYP2C9 inhib 16.
For Cc1c(O)ccc(C(=O)CN2C(=O)c3ccccc3C2=O)c1O the results were CYP2C19 activ 0.2, CYP2C19 inhib 81*, CYP2C9 act 0.8, PostGolgi yeast -13, PostGolgi ctrl -6 and CYP2C9 inhib 23.
C=C(C)c1cccc(C(C)(C)NC(=O)N2CCN(CC(N)=O)CC2)c1 was read as CYP2C19 activ 1.1, CYP2C19 inhib -11, CYP2C9 act 1, PostGolgi yeast 1, PostGolgi ctrl 6 and CYP2C9 inhib 1.
`Cc1occc1C(=O)Nc1cccc(C(=O)NCc2ccccc2)c1` gave CYP2C19 activ 0.3, CYP2C19 inhib 68*, CYP2C9 act 0.1, PostGolgi yeast -2, PostGolgi ctrl 22 and CYP2C9 inhib 93*.
Screening O=S(=O)(NC1=NCCC1)c1cccs1 returned CYP2C19 activ 0.9, CYP2C19 inhib 8, CYP2C9 act 1.1, PostGolgi yeast 12, PostGolgi ctrl 19 and CYP2C9 inhib -7.
Screening O=C(Nc1ccc(F)cc1)c1cccc2c1C(=O)N(Cc1ccccn1)C2 returned CYP2C19 activ 0.9, CYP2C19 inhib 14, CYP2C9 act 0.7, PostGolgi yeast -12, PostGolgi ctrl 20 and CYP2C9 inhib 34.
`COc1cc(N=c2ssnc2Cl)cc(OC)c1OC` gave CYP2C19 activ 1, CYP2C19 inhib -4, CYP2C9 act 0.1, PostGolgi yeast -5, PostGolgi ctrl 5 and CYP2C9 inhib 89*.
Cc1ccccc1CSc1nncn1N was read as CYP2C19 activ 1, CYP2C19 inhib 3, CYP2C9 act 0.9, PostGolgi yeast -15, PostGolgi ctrl 19 and CYP2C9 inhib 12.
`CCC(=O)Nc1cccc(NC(=O)c2cc3ccccc3o2)c1` gave CYP2C19 activ 0.4, CYP2C19 inhib 62*, CYP2C9 act 1, PostGolgi yeast -2, PostGolgi ctrl -4 and CYP2C9 inhib 3.
`CC1CCN(C(=O)CNS(=O)(=O)c2ccc(Br)s2)CC1` gave CYP2C19 activ 0.8, CYP2C19 inhib 22, CYP2C9 act 0.9, PostGolgi yeast 12, PostGolgi ctrl 2 and CYP2C9 inhib 10.
`COCCNC(=O)c1c(N)n(CCCn2ccnc2)c2nc3ccccc3nc12` gave CYP2C19 activ 0.3, CYP2C19 inhib 69*, CYP2C9 act 0.1, PostGolgi yeast -10, PostGolgi ctrl 4 and CYP2C9 inhib 89*.
`CS(=O)(=O)N(CCc1ccccc1)CC(=O)N1CCCCC1` gave CYP2C19 activ 0.9, CYP2C19 inhib 7, CYP2C9 act 1.1, PostGolgi yeast -2, PostGolgi ctrl -7 and CYP2C9 inhib -10.
Cn1c(COc2ccccc2)nnc1SCCC(=O)Nc1ccccc1 was read as CYP2C19 activ 0.3, CYP2C19 inhib 74*, CYP2C9 act 0.1, PostGolgi yeast -8, PostGolgi ctrl 10 and CYP2C9 inhib 88*.
Screening Cc1ccc2oc3nc(C)c(C(=O)Nc4cccc(C(F)(F)F)c4)cc3c(=O)c2c1 returned CYP2C19 activ 0.7, CYP2C19 inhib 26, CYP2C9 act 0.1, PostGolgi yeast -3, PostGolgi ctrl 0 and CYP2C9 inhib 88*.

Screening data from PubChem.
